This is an account of results in PubChem BioAssay (NCATS).

Molecules are shown by their SMILES. Records with an inconclusive call do not appear. Entries that show only a call come without a potency. A number with no mark means an inactive call. The source made the active and inactive calls. Calls come from the whole dose curve; as a rule, active = well fitted inhibition curve with a large enough effect; inconclusive = small, poorly fitted or top-dose-only effect; inactive = no such curve, though single readings can be large or run the other way. Where a SMILES comes first, the peptide text is derived from it.

This experiment in a line: Primary qHTS for inhibitors of nuclear receptor binding SET domain protein 2 (NSD2) in an RCH-ACV wild type WT cells (2C) (AID 1645877). Note: nearly all actives have a fitted effect of over 70% in size. The note with it: RCH-ACV (leukaemia line) NSD2 WT (2C) viability, CellTiter-Glo, 72 h; series mostly up to 44.9 µM. For orientation: Quantitative high-throughput screening tests each substance at several concentrations.
In the case of `O=S(=O)(O)c1ccc(Nc2ncnc3c2ncn3[C@@H]2O[C@H](CO)[C@@H](O)[C@H]2O)cc1`, the Potency entry is “inactive”.
With `C=C(CCO)C(=O)OCC1OCC(OC(=O)C(=C)CCO[C@@H]2O[C@H](COC(=O)C(=C)CCO[C@@H]3O[C@H](CO)[C@@H](O)[C@H](O)[C@H]3O)[C@@H](O)[C@H](O)[C@H]2O)C(O)C1O` (some centres not stated), the Potency entry was “inactive”.
`COc1cc(O)cc2c1C(=O)OC(C)C2` (configuration not stated): the Potency result is “inactive”.
Take `CN1CCN(C(=O)c2cc3cc(Cl)ccc3[nH]2)CC1`: the Potency entry was “inactive”.
On the same count and under the same terms, next, `CC1=CC[C@@]2(C)CC[C@@](O)(C(C)C)[C@@H]2[C@@H](O)C1`: “inactive”.
As to `CC(C)=CC[C@H]1O[C@]2(O)C([C@H]3CCC4[C@@]5(C)CC[C@H](O[C@@H]6O[C@H](CO)[C@H](O)[C@H](O[C@@H]7O[C@H](CO)[C@@H](O)[C@H](O)[C@H]7O)[C@H]6O[C@@H]6O[C@@H](C)[C@H](O)[C@@H](O)[C@H]6O)C(C)(C)C5CC[C@@]4(C)[C@]3(C)[C@H]2O)[C@@]1(C)O` (some centres not stated), the activity change, negative = cell killing was -7.27% [at 9.23 µM].
For `COc1c2c(c(C)c3c1C(=O)OC3)OC1(C)CC(O)C34OC(OC)(CCC3(C)C1C2)OC4(C)CO` (configuration not stated), the Potency entry was “inactive”.
With `O=C(OC[C@H]1O[C@@H](Oc2ccccc2COC(=O)C2(O)C=CCCC2O)[C@H](O)[C@@H](O)[C@@H]1O)c1ccccc1` (some centres not stated), the Potency result is “inactive”.
As to `CC(C)CC(=O)NCCn1cc(C(=O)O)c(=O)cc1C(O)c1ccccc1` (configuration not stated), the Potency result is “inactive”.
Take `C=C1[C@H]2CCC3[C@]4(C)CCC[C@@](C)(C(=O)O)C4CC[C@]3(C2)[C@H]1OC(C)=O` (some centres not stated): the Potency entry is “inactive”.
Same read-out and setting: next, `CC1(C)CCC2(C(=O)O)CCC3(C)C(=CCC4C5(C)CCC(O)C(C)(CO)C5C(O)CC43C)C2C1` (configuration not stated): “inactive”; `C=C[C@H]1[C@H](O[C@@H]2O[C@H](CO)[C@@H](O)[C@H](O)[C@H]2O)OC=C2C(=O)N3Cc4c([nH]c5ccccc5c4=O)[C@@H]3C[C@H]21`: “inactive”.
On to `CCC/C=C/C=C/C1CC(O)C(O)C(=O)C1CO` (configuration not stated), for which the Potency result was “inactive”.
As for `O=C(Cc1ccccc1)OC[C@H]1O[C@H](O[C@H]2O[C@H](CO)[C@@H](O)[C@H](O)[C@H]2O)[C@H](O)[C@@H](O)[C@@H]1O`, the Potency entry is “inactive”.
Still for that read-out and setting: next, `NC(=O)C(O[C@@H]1O[C@H](CO[C@@H]2O[C@H](CO)[C@@H](O)[C@H](O)[C@H]2O)[C@@H](O)[C@H](O)[C@H]1O)c1ccccc1` (some centres not stated): “inactive”; `C[C@H](/C=C/[C@@]1(O)[C@H](C)CC(=O)CC1(C)C)O[C@@H]1O[C@H](CO[C@@H]2OC[C@@H](O)[C@H](O)[C@H]2O)[C@@H](O)[C@H](O)[C@H]1O`: “inactive”; `CC(C)C1NC(=O)CNC(=O)C2CCCN2C(=O)C(Cc2c[nH]c3ccccc23)NC(=O)CNC(=O)C(Cc2ccc(O)cc2)NC(=O)CNC1=O` (configuration not stated) (cyclo(GVGYGWP); configuration not given here): “inactive”.
